Screens from PubChem BioAssay.
TGFb inhibitor: TGF-b pathway inhibition; HepG2 CAGA-GFP TGF-b/SMAD3 reporter, GFP fluorescence, 18 h; TGF-beta stimulated, 500 pg/mL final; actives 1.2% (n = 410,000); AID 588855; Potency, µM (series often up to 46.1 µM), for inactives: at the highest dose activity, negative = inhibition, actives largely listed as inhibitors; also: % is scaled to controls: 0 for no effect and ±100 for the full control effect; nearly all actives have a fitted effect of over 65% in size
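HEPG2 CAGA-GFP reporter cells (1000/well, DMEM with 1% FBS) received compounds, then recombinant TGF-beta at 500 pg/mL final for 18 hours at 37 degrees C. Per-cell GFP summed per well was normalised to unstimulated and stimulated DMSO controls before curve fitting.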
KB-3-1 tox: kills parental KB-3-1 adenocarcinoma cells; AID 1347075; actives 1.4% (n = 400,000); KB-3-1 viability, CellTiter-Glo ATP luminescence, 72 h; Potency, µM (highest dose often 46.1 µM), most hits filed as cytotoxic; also: % is scaled to controls: 0 for no effect and ±100 for the full control effect; nearly all actives have a fitted effect of over 60% in size
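Cells are dispensed, compounds pinned in, plates held at 37 °C for 72 h, then CellTiter-Glo is added and luminescence read after 10 minutes. Cell line: parental KB-3-1 in phenol-red-free DMEM, 10% FBS.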
HepG2 viability: counter-screen for TGF-b inhibitors: cytotoxicity in HepG2 cells; HepG2 CAGA-GFP viability, ATP luminescence, 18 h; actives 0.76% (n = 410,000); AID 588856; Potency, µM (highest dose often 46.1 µM), for the others: at the highest dose activity change, negative = cytotoxicity, usual class: cytotoxic
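HepG2 CAGA-GFP cells (1000/well, DMEM with 1% FBS) received compound, then TGF-beta at 500 pg/mL final, and were incubated 18 hours at 37 degrees C. Viability was read by CellTiter-Glo luminescence. Media-only wells were set as complete cell-killing and DMSO as no toxicity.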
ATXN2 expr inh: ATXN2 expression inhibition; HEK-293 ATXN2-luciferase reporter, luminescence, 24 h; Potency, µM (series often up to 57 µM), for inactives: at the highest dose activity change, negative = inhibition, most hits filed as inhibitors; actives 0.72% (n = 360,000); AID 1745845; also: % is scaled to controls: 0 for no effect and ±100 for the full control effect; nearly all actives have a fitted effect of over 55% in size
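ATXN2-luciferase reporter cells (luciferase flanked by upstream and downstream ATXN2 gene portions) were treated 24 h at 37 °C with compounds at up to 57 uM. SteadyGlo luminescence gave expression; GF-AFC fluorescence gave viability.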
KB-V1 cytotox: kills drug-selected multidrug resistant KB-V1 cells | KB-V1 MDR cells viability, CellTiter-Glo, 72 h | Potency, µM (top dose mostly 46.1 µM), usual class: cytotoxic | actives 3.4% (n = 400,000) | AID 1347076; also: % is scaled to controls: 0 for no effect and ±100 for the full control effect; nearly all actives have a fitted effect of over 60% in size
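Cytotoxicity via CellTiter-Glo luminescence after 72 h compound exposure at 37 degrees C. Cells: drug-selected KB-V1 line, DMEM phenol-red free plus 10% FBS. Compounds tested at multiple concentrations; normalized data fitted to concentration-effect curves.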
ATXN viability: viability counter-screen for ATXN expression inhibitors; S2 cells (HEK-293 line with an ATXN2-luciferase reporter) viability, CellTiter-Fluor protease fluorescence, 24 h; Potency, µM (series often up to 56.7 µM), hits mostly cytotoxic; actives 0.49% (n = 400,000); AID 651635; also: nearly all actives have a fitted effect of over 40% in size
* marks the source's active call; other numbers are inactive results; ! = not confirmed by another sample. A selection: hits, their analogues and other compounds. The true share with any hit is near 5.9%. Calls follow the shape of the dose curve; as a rule, active = well fitted curve in the direction sought with a large enough effect; inconclusive = small, poorly fitted or top-dose-only effect, or another doubt; inactive = no such curve, though single readings can be large; an effect the other way counts as inactive or inconclusive. Potency is read from the fitted curve at half-maximal effect.

Results for Cc1cccc(C(=O)Nc2cc3c(cc2N2CCCCC2)n(C)c(=O)n3C)c1 ?
TGFb inhibitor: 31.1%; KB-3-1 tox: inactive; HepG2 viability: -23.3%; ATXN2 expr inh: 5.8%; KB-V1 cytotox: inactive; ATXN viability: inactive

What do the screens show for `CCN(CC)c1ccc(/C=C/c2ccccn2)cc1`?
TGFb inhibitor: 121.0%; KB-3-1 tox: 0.326µM*; HepG2 viability: 0.8%; KB-V1 cytotox: inactive

How did O=S(=O)(Cc1ccc(Cl)cc1)N1CCN(Cc2ccccc2)CC1 do in these assays?
TGFb inhibitor: inconclusive; KB-3-1 tox: inactive; HepG2 viability: 2.8%; ATXN2 expr inh: -27.0%; KB-V1 cytotox: inactive; ATXN viability: inactive

What do the screens show for `C(=C\c1nnc2c3ccccc3ncn12)/c1ccccc1`?
TGFb inhibitor: -17.5%; KB-3-1 tox: 11.6µM*; HepG2 viability: -12.6%; ATXN2 expr inh: 1.0%; KB-V1 cytotox: 5.17µM*; ATXN viability: inactive

Results for Cc1cc(C(=O)Nc2cccc(-c3nc(CNC(=O)c4ccc[n+]([O-])c4)c(C)o3)c2)c(C)o1 ?
ATXN viability: inactive

Results for COc1cccc(N(CC(=O)NCCSc2ccc(Cl)cc2)S(C)(=O)=O)c1 ?
TGFb inhibitor: -5.4%; KB-3-1 tox: inactive; HepG2 viability: -11.1%; ATXN2 expr inh: -7.6%; KB-V1 cytotox: 16.4µM*; ATXN viability: inactive

Results for Cc1cc(N)n2ncc(-c3ccc(Cl)cc3)c2n1 ?
TGFb inhibitor: 2.0%; KB-3-1 tox: 18.4µM*; HepG2 viability: -45.4%; ATXN2 expr inh: 73.8%; KB-V1 cytotox: inconclusive; ATXN viability: inactive

What do the screens show for `O=C(NCCS(=O)(=O)N1CCN(c2ccc(F)cc2)CC1)C(c1ccccc1)c1ccccc1`?
TGFb inhibitor: -23.5%; HepG2 viability: -20.2%

What do the screens show for `CCn1c2ccccc2c2cc(/C=N/n3cnnc3)ccc21`?
TGFb inhibitor: inconclusive; KB-3-1 tox: inactive; HepG2 viability: -69.7%; ATXN2 expr inh: inconclusive; KB-V1 cytotox: inactive; ATXN viability: inactive

Results for Cc1[nH][nH]c(=O)c1C(c1c(C)[nH][nH]c1=O)c1cn(Cc2ccccc2Cl)c2ccccc12 ?
TGFb inhibitor: inconclusive; KB-3-1 tox: 7.31µM*; HepG2 viability: -20.5%; ATXN2 expr inh: -24.2%; KB-V1 cytotox: 18.4µM*; ATXN viability: inactive

Results for C#CCN(C[C@H]1[C@H](OC(=O)Nc2cccs2)[C@H](OC(=O)Nc2cccs2)C[C@H]2C(=O)N(c3ccccc3)C(=O)[C@@H]12)S(=O)(=O)c1ccc(C)cc1 ?
TGFb inhibitor: -0.7%; KB-3-1 tox: inactive; HepG2 viability: 0.0%; ATXN2 expr inh: 3.4%; KB-V1 cytotox: inactive; ATXN viability: inactive

Results for CC1(C(=O)Nc2ccc(Cl)c(C(F)(F)F)c2)Cc2c(-c3ccc(C(N)=O)cc3)ccnc2O1 (stereo not given) ?
TGFb inhibitor: 11.2µM*; KB-3-1 tox: inconclusive; HepG2 viability: 15.8µM*; ATXN2 expr inh: -25.8%; KB-V1 cytotox: inconclusive; ATXN viability: inconclusive

What do the screens show for `O=C(NCCc1nc2ccccc2[nH]1)c1ccc(Cl)c([N+](=O)[O-])c1`?
TGFb inhibitor: -29.7%; KB-3-1 tox: inactive; HepG2 viability: -44.0%; ATXN2 expr inh: 6.3%; KB-V1 cytotox: inconclusive; ATXN viability: inactive

What do the screens show for `Cc1c(Cl)c([N+](=O)[O-])nn1CCCC(=O)Nc1cccc(Cl)c1`?
TGFb inhibitor: 0.0%; KB-3-1 tox: inconclusive; HepG2 viability: 5.4%; ATXN2 expr inh: -3.2%; KB-V1 cytotox: 18.4µM*; ATXN viability: inactive

Results for COc1ccc(C)cc1NC(=O)N1CCN(S(=O)(=O)c2ccc3c(ccn3C)c2)CC1 ?
TGFb inhibitor: -9.7%; KB-3-1 tox: inactive; HepG2 viability: -1.4%; ATXN2 expr inh: -6.9%; KB-V1 cytotox: inactive; ATXN viability: inactive

What do the screens show for `COc1ccccc1NC(=O)CN1CCN(Cc2ccccc2)CC1`?
TGFb inhibitor: -22.6%; KB-3-1 tox: inactive; HepG2 viability: -9.2%; ATXN2 expr inh: -10.3%; KB-V1 cytotox: 10.3µM*; ATXN viability: inactive

How did COCCCN=Cc1c(C)[nH]n(-c2ccc(Br)c(C)c2)c1=O do in these assays?
TGFb inhibitor: inconclusive; KB-3-1 tox: inactive; HepG2 viability: -29.6%; ATXN2 expr inh: 35.9%; KB-V1 cytotox: inactive; ATXN viability: inactive

Results for N#C/C(=C\c1ccccc1[N+](=O)[O-])C(=O)NCc1ccccc1 ?
TGFb inhibitor: 6.9%; KB-3-1 tox: inactive; HepG2 viability: -40.7%; ATXN2 expr inh: 4.2%; KB-V1 cytotox: inactive; ATXN viability: inactive

Results for COc1cccc(CNc2ncnc3onc(C)c23)c1 ?
TGFb inhibitor: -13.3%; KB-3-1 tox: 20.6µM*; HepG2 viability: -13.9%; ATXN2 expr inh: -21.5%; KB-V1 cytotox: inactive; ATXN viability: inactive

How did COc1ccc(-n2cc3ccc([N+](=O)[O-])cc3n2)cc1 do in these assays?
TGFb inhibitor: -19.6%; KB-3-1 tox: 5.8µM*; HepG2 viability: -20.1%; ATXN2 expr inh: -11.7%; KB-V1 cytotox: inconclusive; ATXN viability: inconclusive

Results for COc1ccc(NC(=O)C2Cc3c(-c4ccc5c(c4)OCO5)ccnc3O2)cc1 (stereo not given) ?
TGFb inhibitor: -13.0%; KB-3-1 tox: 9.2µM*; HepG2 viability: -28.1%; ATXN2 expr inh: -9.5%; KB-V1 cytotox: inconclusive; ATXN viability: inconclusive

What do the screens show for `NC(=S)N/N=C/c1cccc(Br)c1`?
TGFb inhibitor: 3.7%; KB-3-1 tox: inconclusive; HepG2 viability: -15.8%; ATXN2 expr inh: -26.8%; KB-V1 cytotox: 8.2µM*; ATXN viability: inactive

How did Cc1ccc(C2=NNC(=Nc3ccc(F)cc3)SC2)cc1 do in these assays?
TGFb inhibitor: 0.0%; KB-3-1 tox: inactive; HepG2 viability: -10.4%; ATXN2 expr inh: 24.9%; KB-V1 cytotox: inconclusive; ATXN viability: inactive

Results for COc1ccc2c(C)c(CCC(=O)NCc3ccccc3Cl)c(=O)oc2c1C ?
TGFb inhibitor: 5.2%; KB-3-1 tox: inactive; HepG2 viability: -14.9%; ATXN2 expr inh: -13.0%; KB-V1 cytotox: inactive; ATXN viability: inactive

What do the screens show for `Cc1c(NS(=O)(=O)c2ccc(N(C)C3CCCCC3)c([N+](=O)[O-])c2)c(=O)n(-c2ccccc2)n1C`?
TGFb inhibitor: -8.5%; KB-3-1 tox: inconclusive; HepG2 viability: 6.5%; ATXN2 expr inh: -8.2%; KB-V1 cytotox: 14.6µM*; ATXN viability: inactive
